This passage reports PXC50 and Percent Effect results from ChEMBL document CHEMBL3988442, “University of Dundee, Small-Polar-MMV Screening Library” (2021).

“And” between values parts separate entries of the source, which are not always exact repeats. Equal entries are not always repeated. For some of these results: Results with a measured potency or affinity are listed apart.

The target of assay [1] is T1, Methionyl-tRNA synthetase, putative (Leishmania donovani (strain BPK282A1)) (UniProt E9BF75).
T1 sequence (whole entry): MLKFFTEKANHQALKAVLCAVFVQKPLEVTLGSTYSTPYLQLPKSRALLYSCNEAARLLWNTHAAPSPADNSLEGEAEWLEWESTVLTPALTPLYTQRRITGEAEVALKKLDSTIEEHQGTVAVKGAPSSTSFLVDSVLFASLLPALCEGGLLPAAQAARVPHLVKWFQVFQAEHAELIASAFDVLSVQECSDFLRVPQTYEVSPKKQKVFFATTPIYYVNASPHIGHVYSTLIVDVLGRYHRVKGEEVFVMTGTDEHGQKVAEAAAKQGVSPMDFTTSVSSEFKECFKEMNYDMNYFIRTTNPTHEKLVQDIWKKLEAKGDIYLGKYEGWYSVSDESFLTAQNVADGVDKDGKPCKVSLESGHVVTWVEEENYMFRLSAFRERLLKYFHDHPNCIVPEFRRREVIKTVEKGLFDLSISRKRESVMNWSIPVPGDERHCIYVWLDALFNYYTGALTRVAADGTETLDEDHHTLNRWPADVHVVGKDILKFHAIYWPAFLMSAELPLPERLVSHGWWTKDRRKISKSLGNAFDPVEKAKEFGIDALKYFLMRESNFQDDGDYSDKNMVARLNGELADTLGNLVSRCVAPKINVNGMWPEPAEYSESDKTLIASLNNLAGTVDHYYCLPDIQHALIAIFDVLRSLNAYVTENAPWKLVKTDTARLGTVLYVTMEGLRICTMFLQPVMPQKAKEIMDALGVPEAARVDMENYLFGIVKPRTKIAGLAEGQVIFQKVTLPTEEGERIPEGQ
The assay is described as follows: Leishmania donovani Methionine tRNA synthetase (LdMetRS):v7. Dose response assay. Format: functional. Also on record: conc 80 nM, time 150 minutes.

In assay [2] the target is Protein translocase subunit SecA (Escherichia coli (strain K12)) (UniProt P10408). As to the kind of experiment: Assay to Identify E. coli SecA ATPase Inhibitors. Format: functional. Set-up: scale not given: direction of the effect not stated beside the values. To be noted: 30 µM.
Protein translocase subunit SecA (Escherichia coli (strain K12)), sequence (P10408 whole entry): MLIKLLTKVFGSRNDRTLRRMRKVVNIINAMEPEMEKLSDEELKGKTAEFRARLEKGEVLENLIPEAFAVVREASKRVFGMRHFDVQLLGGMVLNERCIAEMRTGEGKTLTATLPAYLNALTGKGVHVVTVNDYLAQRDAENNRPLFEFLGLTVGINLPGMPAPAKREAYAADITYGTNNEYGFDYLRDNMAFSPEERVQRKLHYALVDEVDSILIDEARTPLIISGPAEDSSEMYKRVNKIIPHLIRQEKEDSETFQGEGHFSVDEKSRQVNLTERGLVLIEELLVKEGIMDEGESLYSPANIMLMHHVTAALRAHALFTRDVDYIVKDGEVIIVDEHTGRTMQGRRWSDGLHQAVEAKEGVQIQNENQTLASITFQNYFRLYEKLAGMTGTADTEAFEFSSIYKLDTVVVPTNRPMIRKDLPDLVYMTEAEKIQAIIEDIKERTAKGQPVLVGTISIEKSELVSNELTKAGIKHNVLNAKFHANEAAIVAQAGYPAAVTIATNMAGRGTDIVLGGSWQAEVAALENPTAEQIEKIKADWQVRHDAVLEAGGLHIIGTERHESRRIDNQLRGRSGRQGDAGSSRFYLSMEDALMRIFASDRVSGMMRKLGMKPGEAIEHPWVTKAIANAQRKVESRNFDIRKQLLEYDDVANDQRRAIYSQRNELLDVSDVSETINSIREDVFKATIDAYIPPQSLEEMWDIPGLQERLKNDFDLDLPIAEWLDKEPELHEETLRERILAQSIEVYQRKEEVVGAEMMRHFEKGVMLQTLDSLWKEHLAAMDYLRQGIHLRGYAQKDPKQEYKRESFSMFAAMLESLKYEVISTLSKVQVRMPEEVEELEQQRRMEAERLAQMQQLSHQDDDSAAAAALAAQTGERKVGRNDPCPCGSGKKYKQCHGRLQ
The target of assay [3] is T2, Ubiquitin-activating enzyme e1, putative (Leishmania donovani (strain BPK282A1)) (UniProt E9BSI1).
T2 sequence (whole entry): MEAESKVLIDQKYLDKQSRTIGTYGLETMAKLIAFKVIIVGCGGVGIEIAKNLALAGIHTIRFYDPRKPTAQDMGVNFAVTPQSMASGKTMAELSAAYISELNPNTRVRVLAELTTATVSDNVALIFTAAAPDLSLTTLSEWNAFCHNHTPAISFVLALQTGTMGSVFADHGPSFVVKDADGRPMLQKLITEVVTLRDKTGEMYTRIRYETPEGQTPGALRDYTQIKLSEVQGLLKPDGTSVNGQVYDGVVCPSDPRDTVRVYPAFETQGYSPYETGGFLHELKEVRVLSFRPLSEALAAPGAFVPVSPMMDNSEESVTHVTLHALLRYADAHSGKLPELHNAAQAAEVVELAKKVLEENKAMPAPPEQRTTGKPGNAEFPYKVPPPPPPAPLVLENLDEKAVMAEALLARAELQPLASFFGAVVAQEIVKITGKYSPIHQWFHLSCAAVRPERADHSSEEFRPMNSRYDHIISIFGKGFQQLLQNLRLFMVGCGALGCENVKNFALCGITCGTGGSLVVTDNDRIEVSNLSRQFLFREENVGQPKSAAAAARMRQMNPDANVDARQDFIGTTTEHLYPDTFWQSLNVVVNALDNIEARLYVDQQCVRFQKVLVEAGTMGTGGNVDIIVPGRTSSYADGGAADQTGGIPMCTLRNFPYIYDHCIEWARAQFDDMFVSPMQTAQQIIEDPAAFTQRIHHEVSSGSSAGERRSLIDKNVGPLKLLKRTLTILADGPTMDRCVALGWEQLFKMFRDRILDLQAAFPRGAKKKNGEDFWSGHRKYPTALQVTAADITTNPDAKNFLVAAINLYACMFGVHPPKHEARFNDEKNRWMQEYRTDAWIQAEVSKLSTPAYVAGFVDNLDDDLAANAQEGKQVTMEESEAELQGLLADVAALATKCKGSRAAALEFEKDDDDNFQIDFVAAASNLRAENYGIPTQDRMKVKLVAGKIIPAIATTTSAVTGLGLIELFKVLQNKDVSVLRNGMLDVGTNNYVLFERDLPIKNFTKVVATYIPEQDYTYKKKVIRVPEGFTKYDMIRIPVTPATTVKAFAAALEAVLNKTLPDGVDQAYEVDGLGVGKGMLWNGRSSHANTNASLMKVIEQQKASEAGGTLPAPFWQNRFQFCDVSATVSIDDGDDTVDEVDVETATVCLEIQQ
As to the kind of experiment: Leishmania donovani Ubiquitin Activating Enzyme (LdE1). Format: functional. Set-up: scale not given: direction of the effect not stated beside the values. The settings on record: 30 µM.

The target in assay [4] is AMP-activated protein kinase, AMPK (Homo sapiens) (UniProt P54646+O43741+P54619+Q9UGJ0+Q9Y478+Q13131+Q9UGI9). As to the kind of experiment: AMP-dependent Kinase enzyme assay. An in vitro enzyme assay that detects ADP turnover that is directly proportional to AMPK activity. This uses naive AMPK that is activated during the assay with MK-8722. Format: functional. Also on record: scale not given: direction of the effect not stated beside the values. To be noted: 30 µM.

For assay [5], the target named is Sialic acid-binding Ig-like lectin 9 (Homo sapiens) (UniProt Q9Y336). The assay is described as follows: Hs-Siglec9 ALPHAscreen SOP 20170721. Also on record: scale not given: direction of the effect not stated beside the values. To be noted: 10 µM.
Sialic acid-binding Ig-like lectin 9 (Homo sapiens), sequence (Q9Y336 whole entry): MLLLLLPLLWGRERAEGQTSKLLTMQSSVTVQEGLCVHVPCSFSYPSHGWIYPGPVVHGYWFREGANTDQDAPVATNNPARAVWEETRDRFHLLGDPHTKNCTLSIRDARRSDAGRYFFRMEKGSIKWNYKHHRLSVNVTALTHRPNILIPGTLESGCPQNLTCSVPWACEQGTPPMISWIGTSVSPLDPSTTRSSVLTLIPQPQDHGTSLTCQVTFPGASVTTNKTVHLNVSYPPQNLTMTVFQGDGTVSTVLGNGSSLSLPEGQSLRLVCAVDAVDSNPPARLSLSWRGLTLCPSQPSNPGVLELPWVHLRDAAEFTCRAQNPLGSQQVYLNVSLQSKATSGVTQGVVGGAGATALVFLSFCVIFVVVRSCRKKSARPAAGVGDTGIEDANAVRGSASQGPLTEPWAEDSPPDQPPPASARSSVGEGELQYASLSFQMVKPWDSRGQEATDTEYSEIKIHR
The next assay deals with Trypanosoma cruzi. As to the kind of experiment: Trypanosoma cruzi phosphomannomutase and mannose-1-phosphate guanylyltransferase assay. Set-up: scale not given: direction of the effect not stated beside the values. Format: functional. To be noted: 10 µM.
Assay [6] concerns the target T3, Arginase-2, mitochondrial (Homo sapiens) (UniProt P78540).
T3 sequence (whole entry): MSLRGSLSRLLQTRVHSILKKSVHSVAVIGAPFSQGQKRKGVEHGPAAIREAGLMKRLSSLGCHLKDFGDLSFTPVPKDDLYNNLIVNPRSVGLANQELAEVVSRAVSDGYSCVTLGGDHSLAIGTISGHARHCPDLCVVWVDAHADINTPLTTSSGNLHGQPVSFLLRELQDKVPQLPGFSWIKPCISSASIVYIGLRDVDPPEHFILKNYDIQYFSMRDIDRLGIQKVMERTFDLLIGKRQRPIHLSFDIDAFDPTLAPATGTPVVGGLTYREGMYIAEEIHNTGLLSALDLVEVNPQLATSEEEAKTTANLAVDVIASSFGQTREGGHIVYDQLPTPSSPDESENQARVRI
The assay is described as follows: in vitro enzyme assay to detect the production of urea directly proportional to the activity of Arginase II. Format: functional. Also on record: scale not given: in the data most compounds retested in dose-response had high values. To be noted: 33.3 µM.

The target in assay [7] is T4, Proteasome subunit beta (Trypanosoma cruzi) (UniProt O96673).
T4 sequence (whole entry): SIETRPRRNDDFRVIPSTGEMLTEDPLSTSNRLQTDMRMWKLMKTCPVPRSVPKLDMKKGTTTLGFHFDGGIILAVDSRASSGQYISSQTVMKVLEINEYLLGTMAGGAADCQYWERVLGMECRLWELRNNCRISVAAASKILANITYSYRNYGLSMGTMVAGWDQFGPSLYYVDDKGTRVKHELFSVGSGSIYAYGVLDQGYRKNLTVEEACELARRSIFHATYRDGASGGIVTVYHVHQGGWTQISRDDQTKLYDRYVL
As to the kind of experiment: Trypanosoma cruzi proteasome chymotrypsin-like activity (TcProtChymo) assay. To be noted: 9.37 µM. Set-up: scale not given: in the data most compounds retested in dose-response had high values. Format: functional.

For another assay, the system named is N/A. As to the kind of experiment: Trypanosoma cruzi proteasome luciferase counter-screen. To be noted: 9.37 µM. Also on record: scale not given: direction of the effect not stated beside the values. Format: functional.
The species entered for the next assay is Homo sapiens. As to the kind of experiment: To identify inhibition of the IFN signalling (Jak-Stat) pathway via expression of an eGFP reporter gene under the control of an IFN-stimulated response element (ISRE) containing MxA promoter. Format: functional. Also on record: scale not given: direction of the effect not stated beside the values. To be noted: 30 µM. A general note: A reporter such as luciferase makes a cellular process visible.

The target of assay [8] is T5, Tyrosyl-tRNA synthetase, putative (Trypanosoma cruzi (strain CL Brener)) (UniProt Q4DSP6).
T5 sequence (whole entry): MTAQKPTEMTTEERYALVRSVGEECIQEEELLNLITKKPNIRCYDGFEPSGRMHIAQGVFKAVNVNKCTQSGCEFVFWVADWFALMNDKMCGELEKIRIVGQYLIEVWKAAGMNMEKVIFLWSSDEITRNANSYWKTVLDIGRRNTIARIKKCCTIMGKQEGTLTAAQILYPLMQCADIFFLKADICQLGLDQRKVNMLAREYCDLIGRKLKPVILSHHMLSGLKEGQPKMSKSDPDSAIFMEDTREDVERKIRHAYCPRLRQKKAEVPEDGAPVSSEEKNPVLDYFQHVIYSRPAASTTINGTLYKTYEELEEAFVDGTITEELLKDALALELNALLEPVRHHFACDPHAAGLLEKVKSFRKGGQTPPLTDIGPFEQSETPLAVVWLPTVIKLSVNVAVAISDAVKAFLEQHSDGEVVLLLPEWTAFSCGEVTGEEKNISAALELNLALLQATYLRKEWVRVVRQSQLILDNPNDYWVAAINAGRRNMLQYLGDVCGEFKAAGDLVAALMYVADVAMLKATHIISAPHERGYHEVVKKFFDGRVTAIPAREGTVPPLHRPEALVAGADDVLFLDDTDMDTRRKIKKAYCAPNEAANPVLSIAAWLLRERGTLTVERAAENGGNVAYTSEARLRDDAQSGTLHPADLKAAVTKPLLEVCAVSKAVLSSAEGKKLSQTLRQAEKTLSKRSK
The assay is described as follows: Trypanosoma cruzi tyrosyl tRNA synthetase (TcYRS) _High Tyrosine SOP. Format: functional. Also on record: scale not given: in the data most compounds retested in dose-response had high values. To be noted: 30 µM.

Assay [9] has as its target T5, Tyrosyl-tRNA synthetase, putative (Trypanosoma cruzi (strain CL Brener)). The assay is described as follows: Trypanosoma cruzi tyrosyl tRNA synthetase (TcYRS) SOP. To be noted: 30 µM. Set-up: scale not given: direction of the effect not stated beside the values. Format: functional.
The target in assay [10] is Chromo domain-containing protein 1 (Saccharomyces cerevisiae (strain ATCC 204508 / S288c) (Baker's yeast)) (UniProt P32657). The assay is described as follows: ScCHD-1 Enzyme Inhibition Assay. Set-up: scale not given: in the data most compounds retested in dose-response had high values. Format: functional. To be noted: 30 µM.
Chromo domain-containing protein 1 (Saccharomyces cerevisiae (strain ATCC 204508 / S288c) (Baker's yeast)), sequence (P32657 whole entry, the tested form may be a part): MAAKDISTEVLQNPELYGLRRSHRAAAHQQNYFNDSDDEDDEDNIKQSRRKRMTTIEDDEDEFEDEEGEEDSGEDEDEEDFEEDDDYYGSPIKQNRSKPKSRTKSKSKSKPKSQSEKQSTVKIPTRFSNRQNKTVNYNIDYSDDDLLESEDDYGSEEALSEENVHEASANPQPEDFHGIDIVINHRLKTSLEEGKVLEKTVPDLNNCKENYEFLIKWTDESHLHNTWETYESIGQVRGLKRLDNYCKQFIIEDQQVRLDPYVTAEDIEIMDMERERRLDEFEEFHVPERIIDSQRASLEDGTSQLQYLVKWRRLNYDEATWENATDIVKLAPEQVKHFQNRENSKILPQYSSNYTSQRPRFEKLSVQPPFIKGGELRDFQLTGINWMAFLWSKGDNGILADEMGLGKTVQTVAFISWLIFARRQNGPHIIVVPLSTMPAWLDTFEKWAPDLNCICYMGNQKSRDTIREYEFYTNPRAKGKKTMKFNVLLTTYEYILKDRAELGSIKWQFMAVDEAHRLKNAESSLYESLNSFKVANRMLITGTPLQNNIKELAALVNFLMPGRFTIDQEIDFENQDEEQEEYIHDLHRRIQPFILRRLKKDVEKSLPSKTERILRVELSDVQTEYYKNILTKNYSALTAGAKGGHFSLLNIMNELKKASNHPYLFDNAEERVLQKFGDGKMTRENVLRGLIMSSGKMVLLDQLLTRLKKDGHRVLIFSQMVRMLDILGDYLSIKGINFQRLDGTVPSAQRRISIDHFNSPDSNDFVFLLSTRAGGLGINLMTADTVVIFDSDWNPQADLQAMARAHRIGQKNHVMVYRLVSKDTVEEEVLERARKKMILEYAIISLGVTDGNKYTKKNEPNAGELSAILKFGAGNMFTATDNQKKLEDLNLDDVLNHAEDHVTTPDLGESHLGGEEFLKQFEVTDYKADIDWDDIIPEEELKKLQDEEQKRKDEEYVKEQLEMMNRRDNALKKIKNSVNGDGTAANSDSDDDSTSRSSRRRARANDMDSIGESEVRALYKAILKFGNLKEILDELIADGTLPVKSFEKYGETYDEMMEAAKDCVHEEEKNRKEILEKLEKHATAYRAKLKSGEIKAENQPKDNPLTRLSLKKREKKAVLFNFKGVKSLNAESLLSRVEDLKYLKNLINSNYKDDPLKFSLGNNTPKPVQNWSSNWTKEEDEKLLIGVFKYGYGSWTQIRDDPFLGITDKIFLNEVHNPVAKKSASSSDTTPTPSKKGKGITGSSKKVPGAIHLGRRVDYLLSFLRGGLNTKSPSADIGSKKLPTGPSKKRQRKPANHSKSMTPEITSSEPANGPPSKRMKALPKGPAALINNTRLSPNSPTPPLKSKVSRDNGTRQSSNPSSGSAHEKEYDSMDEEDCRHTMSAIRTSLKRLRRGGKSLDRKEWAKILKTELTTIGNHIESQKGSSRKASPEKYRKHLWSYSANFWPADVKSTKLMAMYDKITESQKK

Take `COC1CCCC(Nc2nc(Nc3ccc(F)c(F)c3)nc3c2cnn3C)C1` (stereo not drawn): the PXC50 in assay [1] (BOTTOM 3.912528548, HILLSLOPE 1.076870083, MAX_EFFECT 68.97196262, TOP 71.78159337) is 5.18; in assay [1] (BOTTOM 5.265177704, HILLSLOPE 1.728535848, MAX_EFFECT 54.8245614, TOP 53.52484427) it was 5.16; in assay [1] (BOTTOM 8.334941311, HILLSLOPE 1.334767366, MAX_EFFECT 54.01869159, TOP 53.22848094), 5.23; in assay [1] (BOTTOM -8.876719942, HILLSLOPE 0.681128814, MAX_EFFECT 53.21888412, TOP 100.0), 4.53; in assay [1] (MAX_EFFECT 40.38004751) it was below 4; in [1] (MAX_EFFECT 46.81933842) it was below 4.

Turning to `CC(C)C[C@H](N)COc1cccc(F)c1Oc1cccc(Cl)c1`, the PXC50 in [1] (BOTTOM 6.91310013, HILLSLOPE 1.495350679, MAX_EFFECT 83.36221837, TOP 100.0) came out at 4.36; in assay [1] (BOTTOM 8.664927698, HILLSLOPE 1.748800753, MAX_EFFECT 77.85234899, TOP 95.40759793), 4.33; in assay [1] (BOTTOM 9.147353303, HILLSLOPE 1.551603339, MAX_EFFECT 81.25, TOP 100.0) it was 4.34; in assay [1] (BOTTOM -0.863158235, HILLSLOPE 2.70922767, MAX_EFFECT 71.29186603, TOP 83.59060963), 4.29; in [1] (BOTTOM -4.44021311, HILLSLOPE 1.559741226, MAX_EFFECT 77.3512476, TOP 100.0), 4.35.

With `CN1CCc2nc(C3CCN(C(=O)CCC4CCCC4)CC3)ncc2C1`, the PXC50 in assay [1] (BOTTOM 0.534632588, HILLSLOPE 1.255840154, MAX_EFFECT 60.86956522, TOP 100.0) is 4.14; in assay [1] (BOTTOM 3.083112022, HILLSLOPE 1.565152708, MAX_EFFECT 54.7024952, TOP 100.0), 4.03; in [1] (BOTTOM -8.837281555, HILLSLOPE 1.047429208, MAX_EFFECT 57.34767025, TOP 100.0), 4.14; in assay [1] (BOTTOM -19.84781307, HILLSLOPE 1.359990695, MAX_EFFECT 58.41584158, TOP 100.0), 4.22; in assay [1] (MAX_EFFECT 38.75598086), below 4. Further, the Percent Effect in [2] is -2.07%; in assay [3], 26.7%; in assay [4] it was 7.92%; in assay [5], -1.28%; in the assay on Trypanosoma cruzi it was 5.51%; in [6], -2.1%. Also, the Percent Effect in [7] is 27.3% and 36.4% and 44%; with N/A, 6.68% and 6.76%; in the assay filed under Homo sapiens, 23.7%; in assay [8], 44.7%; in assay [9], 34.6%; in [10] it was -8.54%.
